# Laboratory results taken from PubChem BioAssay (Tox21).
# Inconclusive results are not listed. The source made the active and inactive calls. Calls follow the shape of the dose curve; as a rule, active = well fitted cell-killing curve with a large enough effect in the repeat runs; inconclusive = weak or mixed curves, or effect the other way; inactive = flat fitted curve, though single readings scatter.
# Experiment: qHTS assay to identify small molecule agonists of the TGF-beta/Smad signaling pathway - cell viability counter screen (AID 1346829); also: top concentration of the series differs between compounds; nearly all actives have a fitted effect of over 45% in size
# Conditions: SBE-bla HEK293T viability, CellTiter-Glo luminescence, 5 h; series mostly up to 76.8 µM; activity change, negative = cytotoxicity: at the top concentration
# Description: National Center for Advancing Translational Sciences [NCATS]
# NIH Chemical Genomics Center [NCGC]
# U.S. Environmental Protection Agency [EPA]
# National Institutes of Environmental Health Sciences [NIEHS]
# National Toxicology Program [NTP]
# U.S. Food and Drug Administration [FDA]
# Transforming growth factor beta (TGF-beta) superfamily consists of a large number of structurally related dimeric proteins that act as hormones or local mediators in regulating a wide range of biological functions. This superfamily includes TGF-betas themselves, the bone morphogenetic proteins (BMPs) and the activins. These ligands induce oligomerization of serine/threonine receptor kinases and phosphorylate the cytoplasmic signaling molecules of Smad protein family. CellSensor SBE-bla HEK 293T cell line (Life Technologies, Carlsbad, CA), responsive to TGF-beta was used to screen Tox21 10K compound library for identification of agonists/antagonists of the Smad signaling pathway. This cell line contains a beta-lactamase reporter gene under control of the Smad binding element (SBE) stably integrated into HEK 293T cells. Also cytotoxicity of the compounds was tested in parallel by measuring the cell viability using CellTiter-Glo assay system in the same wells.
# Tox21 Assay Protocol Summary:
# SBE-bla HEK 293T cells were dispensed at 4,000/well in 6 uL of assay medium into black wall/clear-bottom 1536-well plates using a Multidrop Combi (ThermoFisher Scientific, Waltham, MA) dispenser. After the assay plates were incubated at 37 C and 5% CO2 for an overnight, 23 nL of compounds dissolved in DMSO, positive controls or DMSO only was transferred to the assay plate by a Pintool station (Kalypsys, San Diego, CA). The assay plates were incubated at 37 C and 5% CO2 for 5 hr. One uL of LiveBLAzer B/G FRET substrate (Life Technologies) was added using a Flying Reagent Dispenser (FRD, Aurora Discovery, San Diego, CA) and the plates were incubated at room temperature for 2 hr. Fluorescence intensity (405 nm excitation, 460 nm and 530 nm emissions) was measured using an Envision plate reader (PerkinElmer, Shelton, CT). For cytotoxicity read, 4 uL of CellTiter-Glo reagent (Promega Corporation, Madison, WI) was added to each well of the assay plates using FRD. After 30min incubation at room temperature, the luminescence intensity was measured using ViewLux plate reader (PerkinElmer).
# % is scaled to controls: 0 for no effect and ±100 for the full control effect.
row,SMILES,"activity change, negative = cytotoxicity"
1,COc1cc(NS(=O)(=O)c2ccc(N)cc2)ncn1,-12.2% [at 35.3 µM] (inactive)
2,O=S(=O)(O)c1ccc(Cl)cc1,5.01% (inactive)
3,NC[C@H]1O[C@H](O[C@H]2[C@H](O)[C@@H](O[C@H]3O[C@H](CO)[C@@H](O)[C@H](N)[C@H]3O)[C@H](N)C[C@@H]2N)[C@H](N)[C@@H](O)[C@@H]1O,-5.22% [at 15.8 µM] (inactive)
4,CCC(C)SSC(C)CC (stereo not given),-8.15% (inactive)
5,CN(C)CCc1c[nH]c2ccc(CS(=O)(=O)N3CCCC3)cc12,-1% [at 35.3 µM] (inactive)
6,CCN1CCN(C(=O)N[C@@H](C(=O)N[C@@H]2C(=O)N3C(C(=O)O)=C(CSc4nnnn4C)CS[C@H]23)c2ccc(O)cc2)C(=O)C1=O,2.15% [at 35.3 µM] (inactive)
7,CCNC(=O)C(C)OC(=O)Nc1ccccc1 (stereo not given),3.84% (inactive)
8,C/C=C(\C)C=O,-0.167% (inactive)
9,CC(C)(C)C(=O)CCc1ccc(Cl)cc1,0.0436% (inactive)
10,O=C(c1ccccc1)c1cccc(O)c1,0.289% (inactive)
11,O=C(O)/C=C(\CC(=O)O)C(=O)O,0.78% [at 35.3 µM] (inactive)
12,N#Cc1ccccc1C#N,-1% (inactive)
13,CC(=O)c1ccc2ccc3ccccc3c2c1,-11.8% (inactive)
14,O=C1Nc2ccccc2C1=O,4.45% (inactive)
15,CCCCCCCOC(C)=O,-1.16% (inactive)
16,CSC(=O)c1cccc2nnsc12,-8.02% (inactive)
17,CCCCCCC(O)CO (stereo not given),1.45% (inactive)
18,CCC(=O)OCCOc1ccccc1,1.97% (inactive)
19,CC1(C)CC(N)CC(C)(C)N1,13.8% (inactive)
20,CC(=O)Nc1ccc(S(=O)(=O)Nc2cc(C)on2)cc1,-7.67% [at 35.3 µM] (inactive)

row,SMILES,"activity change, negative = cytotoxicity"
1,CCOC(=O)CN1CCCC1=O,-2.37% [at 35.3 µM] (inactive)
2,CCOC(=O)COc1ccc2c(C)c(CCN(CC)CC)c(=O)oc2c1Cl,-13.4% [at 35.3 µM] (inactive)
3,CC[C@@]1(c2ccccc2)NC(=O)N(C)C1=O,-4.17% [at 35.3 µM] (inactive)
4,OCCC(F)(F)C(F)(F)C(F)(F)C(F)(F)C(F)(F)C(F)(F)F,1.94% (inactive)
5,NC(=O)CC[C@@H](N)C(=O)O,0.718% [at 35.3 µM] (inactive)
6,CCCCc1ccc(Cl)cc1,-6.95% (inactive)
7,COc1cc(C(=O)NC2CCCNC2)cc(OC)c1OC (stereo not given),-8.38% [at 35.3 µM] (inactive)
8,CC(=O)c1ccc(O)c(C(N)=O)c1,-15.8% [at 35.3 µM] (inactive)
9,CC(C)(C)C(=O)NCCCC(=O)O,17.9% [at 35.3 µM] (inactive)
10,CN1C(CCl)Nc2cc(Cl)c(S(N)(=O)=O)cc2S1(=O)=O (stereo not given),-12.1% [at 35.3 µM] (inactive)
11,Clc1cc(Cl)c(Cl)c(Cl)c1Cl,-2.29% (inactive)
12,Nc1ccc(C(=O)NCC(=O)O)cc1,0.598% [at 35.3 µM] (inactive)
13,CCOc1ccccc1OCCN[C@H](C)Cc1ccc(OC)c(S(N)(=O)=O)c1,-3.37% [at 35.3 µM] (inactive)
14,Cc1ccc(S(=O)(=O)NC(=O)NN2CC3CCCC3C2)cc1 (stereo not given),-0.64% [at 35.3 µM] (inactive)
15,Cc1cc2c(cc1CC(=O)c1sccc1S(=O)(=O)Nc1onc(C)c1Cl)OCO2,18.5% [at 35.3 µM] (inactive)
16,CCCCCCCCCCCCCCCCN(C)C,16.2% [at 6.97 µM] (inactive)
17,CC(=O)O[C@@H]1CC2C3CCc4cc(OC(=O)c5ccccc5)ccc4C3CCC2(C)[C@H]1OC(C)=O (stereo not given in full),-3.11% [at 35.3 µM] (inactive)
18,CC(=O)OC/C=C(/C)CCC=C(C)C,0.153% (inactive)
19,CC(=O)SCC(CC(=O)c1ccc(C)cc1)C(=O)O (stereo not given),20.9% [at 35.3 µM] (inactive)
20,C=CCn1cc[n+](C)c1,0.323% (inactive)
